# Assays:
# Assay in all cases: DAPPL (digital affinity profiling via proximity ligation, sequencing); 10 mM Tris-HCl pH 7.5, 50 mM NaCl, 1 mM DTT, 4% glycerol, room temperature, 30 min; GST-TFs on glutathione beads, 16-mer random dsDNA library, 0.1% formaldehyde crosslink after washing; high values mean tight binding
# FEV = target: T1, FEV (Homo sapiens, UniProt Q99581 1-238); conditions: protein: recombinant; tags: N-terminal GST; dsDNA, one strand shown
# T1 sequence: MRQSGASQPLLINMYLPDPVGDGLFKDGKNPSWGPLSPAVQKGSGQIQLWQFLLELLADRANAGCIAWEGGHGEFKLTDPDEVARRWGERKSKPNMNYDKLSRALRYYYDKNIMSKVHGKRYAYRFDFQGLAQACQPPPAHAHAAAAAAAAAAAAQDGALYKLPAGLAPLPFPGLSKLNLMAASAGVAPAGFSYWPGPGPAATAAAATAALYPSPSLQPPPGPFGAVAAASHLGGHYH
# Method in brief: (§1)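 Human transcription factors fused to GST were expressed in yeast, captured on glutathione beads, given DNA barcodes and pooled with a GST-only negative control. Pools were incubated with 200 nmole of a 16-mer random double-stranded DNA library in Tris/NaCl/DTT/glycerol buffer at room temperature for 30 min. They were then washed, crosslinked with 0.1% formaldehyde, proximity-ligated (BsaI/T4 ligase, 1 h, 37 °C), PCR-amplified and sequenced on an Illumina NextSeq500. Binding signal is each 6-mer's read frequency for a factor divided by its frequency for the GST control.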
# ETV5 = ETV5 (Homo sapiens, UniProt P41161 1-510); conditions: protein: recombinant; tags: N-terminal GST; dsDNA, one strand shown
# Method in brief: as §1
# HSF1 = HSF1 (Homo sapiens, UniProt Q00613 1-529); conditions: protein: recombinant; tags: N-terminal GST; chain copies: 3; dsDNA, one strand shown
# Method in brief: as §1
# SPIC = target: T2, SPIC (Homo sapiens, UniProt Q8N5J4 1-248); conditions: protein: recombinant; tags: N-terminal GST; dsDNA, one strand shown
# T2 sequence: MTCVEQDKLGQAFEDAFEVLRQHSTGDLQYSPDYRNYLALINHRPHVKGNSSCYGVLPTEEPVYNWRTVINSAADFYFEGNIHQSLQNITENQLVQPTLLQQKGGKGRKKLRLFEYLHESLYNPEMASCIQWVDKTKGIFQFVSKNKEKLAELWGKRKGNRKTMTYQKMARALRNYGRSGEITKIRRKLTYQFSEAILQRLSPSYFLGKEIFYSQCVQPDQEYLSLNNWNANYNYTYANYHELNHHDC
# Method in brief: as §1
# ELF4 = ELF4 (Homo sapiens, UniProt Q99607 1-663); conditions: protein: recombinant; tags: N-terminal GST; dsDNA, one strand shown
# Method in brief: as §1
# ELK4 = target: T3, ELK4 (Homo sapiens, UniProt P28324-2 1-405); conditions: protein: recombinant; tags: N-terminal GST; dsDNA, one strand shown
# T3 sequence: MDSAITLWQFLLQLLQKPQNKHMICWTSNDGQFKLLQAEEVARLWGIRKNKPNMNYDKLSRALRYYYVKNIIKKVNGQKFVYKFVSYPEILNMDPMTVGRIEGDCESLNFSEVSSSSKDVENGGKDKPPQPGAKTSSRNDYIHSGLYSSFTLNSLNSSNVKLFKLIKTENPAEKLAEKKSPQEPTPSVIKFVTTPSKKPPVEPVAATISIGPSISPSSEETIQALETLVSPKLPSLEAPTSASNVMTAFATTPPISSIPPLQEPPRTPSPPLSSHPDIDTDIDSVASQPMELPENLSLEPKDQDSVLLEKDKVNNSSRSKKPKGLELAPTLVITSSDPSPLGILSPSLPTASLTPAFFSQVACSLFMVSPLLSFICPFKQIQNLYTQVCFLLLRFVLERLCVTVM
# Method in brief: as §1
# ETV2 = target: T4, ETV2 (Homo sapiens, UniProt O00321 1-342); conditions: protein: recombinant; tags: N-terminal GST; dsDNA, one strand shown
# T4 sequence: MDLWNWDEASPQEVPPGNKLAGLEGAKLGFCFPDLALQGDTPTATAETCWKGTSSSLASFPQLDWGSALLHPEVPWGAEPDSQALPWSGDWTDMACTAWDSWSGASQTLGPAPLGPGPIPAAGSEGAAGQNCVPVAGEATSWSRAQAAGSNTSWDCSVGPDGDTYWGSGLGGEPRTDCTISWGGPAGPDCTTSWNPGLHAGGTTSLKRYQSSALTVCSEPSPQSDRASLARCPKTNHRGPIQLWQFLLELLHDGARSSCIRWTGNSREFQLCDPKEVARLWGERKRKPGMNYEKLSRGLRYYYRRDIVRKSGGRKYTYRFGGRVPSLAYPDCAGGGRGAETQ
# Method in brief: as §1
# ELF3 = target: T5, ELF3 (Homo sapiens, UniProt P78545 1-371); conditions: protein: recombinant; tags: N-terminal GST; dsDNA, one strand shown
# T5 sequence: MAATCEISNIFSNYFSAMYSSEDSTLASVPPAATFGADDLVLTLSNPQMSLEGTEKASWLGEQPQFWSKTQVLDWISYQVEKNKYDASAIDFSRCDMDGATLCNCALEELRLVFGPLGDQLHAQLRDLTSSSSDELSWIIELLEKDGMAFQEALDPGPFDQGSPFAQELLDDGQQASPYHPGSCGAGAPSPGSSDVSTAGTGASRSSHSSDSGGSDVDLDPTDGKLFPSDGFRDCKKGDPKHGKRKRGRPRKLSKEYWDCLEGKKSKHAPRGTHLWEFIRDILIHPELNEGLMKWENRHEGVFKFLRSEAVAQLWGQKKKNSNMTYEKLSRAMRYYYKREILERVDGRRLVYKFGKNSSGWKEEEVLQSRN
# Method in brief: as §1
# CRX = CRX (Homo sapiens, UniProt O43186 1-299); conditions: protein: recombinant; tags: N-terminal GST; dsDNA, one strand shown
# Method in brief: as §1
# Sequence of HSF1 (Q00613 whole entry): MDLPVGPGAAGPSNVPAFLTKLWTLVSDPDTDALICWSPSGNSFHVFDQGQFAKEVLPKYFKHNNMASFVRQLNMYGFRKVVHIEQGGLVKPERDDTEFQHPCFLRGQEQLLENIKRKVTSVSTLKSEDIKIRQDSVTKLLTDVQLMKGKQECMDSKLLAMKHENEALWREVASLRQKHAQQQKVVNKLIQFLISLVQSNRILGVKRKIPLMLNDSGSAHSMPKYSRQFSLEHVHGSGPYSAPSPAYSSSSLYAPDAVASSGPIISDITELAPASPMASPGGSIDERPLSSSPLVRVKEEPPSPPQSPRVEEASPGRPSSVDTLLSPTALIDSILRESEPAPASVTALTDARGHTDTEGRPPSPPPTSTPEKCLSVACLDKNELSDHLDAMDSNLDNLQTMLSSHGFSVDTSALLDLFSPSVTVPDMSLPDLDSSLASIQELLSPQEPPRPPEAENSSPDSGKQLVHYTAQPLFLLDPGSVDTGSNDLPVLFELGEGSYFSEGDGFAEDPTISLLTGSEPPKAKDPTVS
# Sequence of ETV5 (P41161 whole entry): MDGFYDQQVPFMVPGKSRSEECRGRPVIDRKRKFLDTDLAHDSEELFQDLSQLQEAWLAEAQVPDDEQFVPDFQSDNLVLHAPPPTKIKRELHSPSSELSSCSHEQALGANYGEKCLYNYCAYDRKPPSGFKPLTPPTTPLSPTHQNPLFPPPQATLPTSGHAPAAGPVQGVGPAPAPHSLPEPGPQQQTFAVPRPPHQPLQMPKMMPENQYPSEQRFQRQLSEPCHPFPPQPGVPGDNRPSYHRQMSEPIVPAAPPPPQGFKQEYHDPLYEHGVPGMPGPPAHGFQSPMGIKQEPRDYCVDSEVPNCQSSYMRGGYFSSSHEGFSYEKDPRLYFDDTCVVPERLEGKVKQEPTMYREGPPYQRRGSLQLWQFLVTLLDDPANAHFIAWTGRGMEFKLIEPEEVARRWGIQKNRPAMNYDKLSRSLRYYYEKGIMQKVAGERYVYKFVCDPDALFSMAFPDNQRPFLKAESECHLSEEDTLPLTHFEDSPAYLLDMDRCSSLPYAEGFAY
# Sequence of CRX (O43186 whole entry): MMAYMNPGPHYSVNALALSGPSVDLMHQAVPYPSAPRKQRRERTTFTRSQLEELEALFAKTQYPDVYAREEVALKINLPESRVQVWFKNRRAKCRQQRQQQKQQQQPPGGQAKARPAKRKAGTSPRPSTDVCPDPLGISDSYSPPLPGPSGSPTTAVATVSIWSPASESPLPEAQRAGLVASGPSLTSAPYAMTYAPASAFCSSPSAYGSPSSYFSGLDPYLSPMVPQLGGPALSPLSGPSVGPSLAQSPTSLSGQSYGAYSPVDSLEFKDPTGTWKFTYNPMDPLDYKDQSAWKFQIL
# Sequence of ELF4 (Q99607 whole entry): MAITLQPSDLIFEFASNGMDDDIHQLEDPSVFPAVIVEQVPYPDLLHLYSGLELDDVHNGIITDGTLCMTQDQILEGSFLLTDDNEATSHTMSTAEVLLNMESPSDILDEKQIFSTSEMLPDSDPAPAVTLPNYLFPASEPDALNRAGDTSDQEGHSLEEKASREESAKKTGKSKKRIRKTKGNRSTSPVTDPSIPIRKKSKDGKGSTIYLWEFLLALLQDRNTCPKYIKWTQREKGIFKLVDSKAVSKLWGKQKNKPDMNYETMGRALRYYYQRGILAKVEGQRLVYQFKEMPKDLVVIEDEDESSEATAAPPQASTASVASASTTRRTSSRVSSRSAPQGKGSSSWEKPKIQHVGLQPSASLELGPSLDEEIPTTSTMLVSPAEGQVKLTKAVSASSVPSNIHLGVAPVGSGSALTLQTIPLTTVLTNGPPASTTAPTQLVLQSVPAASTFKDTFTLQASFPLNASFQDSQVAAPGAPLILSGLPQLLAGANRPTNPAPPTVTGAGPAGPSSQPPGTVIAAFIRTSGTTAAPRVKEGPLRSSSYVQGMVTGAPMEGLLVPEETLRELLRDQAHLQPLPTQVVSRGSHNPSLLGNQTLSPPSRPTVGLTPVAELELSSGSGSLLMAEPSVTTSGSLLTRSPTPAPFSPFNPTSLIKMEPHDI
sequence,measurement,setting,value
ACTAAC,binding signal,FEV,"1.25 fold enrichment (6-mer frequency, TF over GST control)"
same,binding signal,ETV5,"1.26 fold enrichment (6-mer frequency, TF over GST control)"
same,binding signal,HSF1,"1.08 fold enrichment (6-mer frequency, TF over GST control)"
same,binding signal,SPIC,"1.27 fold enrichment (6-mer frequency, TF over GST control)"
same,binding signal,ELF4,"1.33 fold enrichment (6-mer frequency, TF over GST control)"
same,binding signal,ELK4,"1.19 fold enrichment (6-mer frequency, TF over GST control)"
same,binding signal,ETV2,"1.19 fold enrichment (6-mer frequency, TF over GST control)"
same,binding signal,ELF3,"1.25 fold enrichment (6-mer frequency, TF over GST control)"
same,binding signal,CRX,"1.18 fold enrichment (6-mer frequency, TF over GST control)"

# Reference: publication PMC7862700, “An all-to-all approach to the identification of sequence-specific readers for epigenetic DNA modifications on cytosine”
